Screening results (PubChem)
Only some compounds are listed: those with a hit (about 16% of all), similar ones and a draw of the others.
TDP1 cell noCPT: qHTS for Inhibitors of human tyrosyl-DNA phosphodiesterase 1 (TDP1): qHTS in cells in absence of CPT | DT40 Tdp1-/- hTDP1 cells, no CPT, ATP luminescence, 48 h | Potency, µM (titrated, usually from 46.2 µM), without a hit: at the highest dose activity change, negative = growth inhibition, hits mostly inhibitors | 15% of 420,000 active | AID 686978, 2013; also: potency is read from the fitted curve at half-maximal effect; % is scaled to controls: 0 for no effect and ±100 for the full control effect; nearly all actives have a fitted effect of over 55% in size
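Stably hTDP1-transfected Tdp1-null chicken DT40 cells were treated with library compounds minus camptothecin and grown for at least 48 hr at 37 °C, after which cellular ATP was quantified by luminescence.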
TDP1 inh: qHTS Assay for Inhibitors of Tyrosyl-DNA Phosphodiesterase (TDP1). Tyrosyl-DNA phosphodiesterase 1 (Homo sapiens), Q9NUW8. recombinant TDP1, AlphaScreen DNA substrate cleavage. Potency, µM (titrated, usually from 130 µM), for inactives: at the highest dose activity change, negative = inhibition, most hits filed as inhibitors. 0.28% of 350,000 active. AID 485290, 2010; also: potency is read from the fitted curve at half-maximal effect; % is scaled to controls: 0 for no effect and ±100 for the full control effect; nearly all actives have a fitted effect of over 40% in size
Target sequence (Q9NUW8 whole entry, looked up): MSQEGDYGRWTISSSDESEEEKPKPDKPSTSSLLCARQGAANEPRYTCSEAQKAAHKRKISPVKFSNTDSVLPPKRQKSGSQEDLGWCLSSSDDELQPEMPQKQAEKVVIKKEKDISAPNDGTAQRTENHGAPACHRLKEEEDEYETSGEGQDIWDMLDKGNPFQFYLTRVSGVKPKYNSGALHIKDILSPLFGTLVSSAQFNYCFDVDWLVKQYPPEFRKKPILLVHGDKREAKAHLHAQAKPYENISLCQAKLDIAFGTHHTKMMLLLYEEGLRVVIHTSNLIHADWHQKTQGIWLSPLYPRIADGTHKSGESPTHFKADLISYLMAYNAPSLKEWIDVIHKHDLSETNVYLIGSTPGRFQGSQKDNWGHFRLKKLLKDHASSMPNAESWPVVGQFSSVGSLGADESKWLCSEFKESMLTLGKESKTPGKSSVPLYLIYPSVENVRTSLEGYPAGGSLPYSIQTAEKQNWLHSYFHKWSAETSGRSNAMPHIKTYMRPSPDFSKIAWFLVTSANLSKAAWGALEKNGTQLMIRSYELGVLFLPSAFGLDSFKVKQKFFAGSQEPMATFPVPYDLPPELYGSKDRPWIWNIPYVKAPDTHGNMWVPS
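Recombinant E. coli-expressed Tdp1 (1 nM) preincubated with compound 15 min at RT, then 5'-biotin/3'-phosphotyrosine-FITC DNA substrate (15 nM) added for 5 min. AlphaScreen beads (10 ug/ml) added, 10 min RT; tyrosine-FITC cleavage read as signal loss.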
uPA surface inh: qHTS for Inhibitors of Cell Surface uPA Generation | 0.31% of 330,000 active | cell surface uPA generation assay, qHTS | AID 540303, 2011 | Potency, µM (highest dose often 38.3 µM), without a hit: top-dose activity change, negative = inhibition, actives largely listed as inhibitors; active = well fitted inhibition curve with a large enough effect; inconclusive = small, poorly fitted or top-dose-only effect; inactive = no such curve, though single readings can be large or run the other way; tested in mouse RAW 264.7 cells; also: potency is read from the fitted curve at half-maximal effect; % is scaled to controls: 0 for no effect and ±100 for the full control effect; nearly all actives have a fitted effect of over 55% in size
miR-21 reporter: qHTS Assay for Modulators of miRNAs and/orActivators of miR-21; HeLa miR-21 FLuc reporter, luciferase, 48 h; Potency, µM (top dose mostly 38.3 µM), without a hit: top-dose activity change, positive = activation, hits mostly activators; 340,000 tested, under 10 active; AID 2288, 2010;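 also: % of control where 0% means no effect; miR-21 action dims this reporter so a rising signal means less miR-21 action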
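HeLa miR-21-FLuc reporter line, endogenous miR-21; 2000 cells/well in DMEM/10% FBS; compound titration up to ~40uM final, 48 h, 37 degree Celsius; luciferase detection reagent, 15 min lysis, CCD luminescence.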
TDP1 cell CPT: qHTS for Inhibitors of human tyrosyl-DNA phosphodiesterase 1 (TDP1): qHTS in cells in presence of CPT; chicken DT40 Tdp1-/-;hTDP1 cells + 20 nM CPT, ATP luminescence, 48 h; Potency, µM (highest dose often 46.2 µM), for the others: top-dose activity change, negative = growth inhibition, usual class: inhibitors; 12% of 420,000 active; AID 686979, 2013; also: potency is read from the fitted curve at half-maximal effect; % is scaled to controls: 0 for no effect and ±100 for the full control effect; nearly all actives have a fitted effect of over 55% in size
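Cell growth measured by CellTiter-Glo luminescence after a minimum 48 h, 37 C compound exposure with 20 nM CPT in Tdp1-knockout DT40 cells stably expressing hTDP1, seeded 400/well; qHTS titration format.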
Active calls of the source: *; ? = inconclusive; · = no result shown; [ ] = dose if it differs, or a comment. Unless noted, calls follow the shape of the dose curve; as a rule, active = well fitted curve in the direction sought with a large enough effect; inconclusive = small, poorly fitted or top-dose-only effect, or another doubt; inactive = no such curve, though single readings can be large; an effect the other way counts as inactive or inconclusive.

SMILES | TDP1 cell noCPT | TDP1 inh | uPA surface inh | miR-21 reporter | TDP1 cell CPT
COc1cccc(N2CCN(C(=O)C3CCN(S(=O)(=O)c4ccc5c(c4)CC(C)N5C(C)=O)CC3)CC2)c1 (stereo not given) | ? | 1% | ? | 13% | ?
Cc1cc(C(=O)CSc2nc(N)cc(=O)[nH]2)c(C)n1-c1ccc(OC(F)F)cc1 | 1.8µM* | 6% | -3% | 20% | 2.6µM*
CCC(=O)NCCc1sc2nc(-c3ccc(OC)cc3)nn2c1C | ? | -5% | · | -34% | -25%
Fc1ccccc1/C=N/Nc1nc2ccccc2o1 | -2% | · | 2% | -50% | ?
CC1CN(CC(O)COc2ccc(C#N)cc2)CCN1CC(O)COc1ccc(C#N)cc1 (stereo not given) | 23µM* | 9% | 5% | 6% | 21µM*
Cc1ccc(NC(=O)[C@@H](NC(=O)c2cccc(S(=O)(=O)N3CCOCC3)c2)C(C)C)cc1C | 12µM* | 0% | -8% | -3% | ?
O=C(Nc1cc(Oc2ccccc2)cc([N+](=O)[O-])c1)C12CC3CC(C1)CC(n1cnc(Cl)n1)(C3)C2 | ? | 5% | -3% | 22% | ?
O=C(NCCc1ccncc1)C12CC3CC(CC(C3)C1)C2 | ? | 3% | -8% | -11% | ?
CCC(O)c1nc2ccccc2n1Cc1cc(C)ccc1C (stereo not given) | ? | 0% | · | 2% | ?
Cc1ccc(S(=O)(=O)NCc2n[nH]c(=S)n2C)cc1 | -10% | -4% | 3% | -2% | -2%
CCN1/C(=C/C=C/c2sc3ccccc3[n+]2CC)Sc2ccccc21 | 0.15µM* | · | -12% | · | 0.18µM*
C=CCNC(=O)c1c(N)n(-c2cccc(S(N)(=O)=O)c2)c2nc3ccccc3nc12 | 12µM* | 2% | -3% | 12% | 15µM*
CCS(=O)(=O)NCC(c1ccco1)N1CCN(c2ccc(OC)cc2)CC1 (stereo not given) | 17% | 5% | · | -2% | 12%
O=C(NCCc1ccccc1Cl)c1ccc(Cn2c(=O)c3cccn3c3cccnc32)cc1 | 10µM* | -3% | · | -15% | 10µM*
CCc1nn(C)c(N)c1C | 3% | 0% | -1% | 1% | -2%
CCCCOc1ccc(C(O)(CC)CCN2CCOCC2)cc1 (stereo not given) | -27% | 3% | 2% | -13% | -26%
Clc1ccc(N2CCN(/N=C/c3ccncc3)CC2)cc1 | ? | -1% | -3% | -1% | 23µM*
Nc1nonc1-n1nnc(C(=O)N/N=C/c2cccs2)c1CSc1ccccc1 | 3% | -14% | 0% | 0% | -21%
COc1ccc(C(C)NS(=O)(=O)Cc2ccccc2)cc1 (stereo not given) | -1% | 0% | -2% | -8% | 8%
O=C(NCC1CCN(c2ccc(S(=O)(=O)N3CCOCC3)cc2)CC1)c1cccc(Cl)c1 | 12µM* | 0% | -5% | 12% | ?
O=C(CSc1cccc2cccnc12)N/N=C/c1ccc(F)cc1 | -16% | 6% | 1% | -10% | -8%
Cc1cc(NC(=O)CCC(=O)N(Cc2ccco2)C(C(=O)NC2CCCC2)c2ccc(F)cc2)no1 (stereo not given) | -17% | 18% | 4% | 5% | -19%
C(=N\c1ncnc2sccc12)/NOCc1ccccc1 | 9.2µM* | 2% | -5% | 14% | 23µM*
CC(C)(C)C(=O)OCc1nc(-c2ccc3c(c2)OCCO3)cs1 | -20% | · | -12% | -56% | -1%
CCOc1ccc(C(C)C)cc1S(=O)(=O)N1CCOCC1 | -6% | 5% | -6% | -5% | 7%
SMILES | TDP1 cell noCPT | TDP1 inh | uPA surface inh | miR-21 reporter | TDP1 cell CPT
COc1ccccc1/C=C/C1(C(=O)NC2CCCC2)CC(=O)N1c1ccccc1 (stereo not given) | 7.3µM* | · | 2.8µM* | 20% | 6.5µM*
C#CCN(C[C@H]1[C@H](OC(=O)NCc2ccccc2F)[C@H](OC(=O)NCc2ccccc2F)C[C@H]2C(=O)N(c3ccccc3)C(=O)[C@@H]12)S(=O)(=O)c1ccc(C)cc1 | ? | · | · | · | -13%
Cc1cc(/C=C/c2c(C)cnc3ccccc23)ccc1N(C)C | 8.9µM* | · | · | · | 8.9µM*
CC(=O)n1c(C=Nc2ccc(Cl)cc2)c(O)c2ccccc21 | -24% | 10% | 1% | -18% | -4%
COc1ccc2c(c1)C(=NNc1ccc(C(=O)O)cc1)c1cc(OC)ccc1-2 | 23µM* | · | -7% | -2% | ?
OCCC1CN(Cc2nc(-c3ccccc3)cs2)CCN1Cc1ccc(F)cc1 (stereo not given) | 16µM* | 8% | -2% | 23% | 23µM*
CC1CCCCN1CCCNC(=O)CN1C(=O)c2cccnc2Oc2ccccc21 (stereo not given) | 27% | 3% | -1% | -3% | -11%
COc1cc(-c2coc3c(C(=O)NC4CCCCC4)cccc23)ccc1O | ? | · | · | · | 18µM*
O=C1C(=O)N(CCN2CCOCC2)C(c2ccccn2)/C1=C(/O)c1ccc(F)cc1 (stereo not given) | 23µM* | 4% | 3% | -5% | ?
COc1ccccc1OCCCOc1ccc(/C=C2\SC(=O)NC2=O)cc1OC | 13µM* | · | -5% | 0% | 16µM*
CC1(C)CN(C(Cc2ccccc2)C(N)=O)C1=O (stereo not given) | 13% | · | 3% | 0% | 0%
O=C(/C=C/c1ccccc1O)c1ccco1 | 21µM* | · | -10% | 19% | 18µM*
CCOC(=O)c1c(C)sc2c1N(C(=O)CCl)c1cc(Cl)ccc1S2 | 4.1µM* | 5% | -18% | ? | 4.1µM*
COc1ccc(-c2nc(-c3ccccc3)nc(Cl)c2C#N)cc1 | 10µM* | 0% | · | 2% | ?
C=CCC(NC(=O)N(C)C)(C(=O)OC)C(C)O (stereo not given) | 4% | · | · | · | 9%
Cc1ccc(S(=O)(=O)c2nc(S(=O)(=O)c3ccccc3)sc2NCCCOC(C)C)cc1 | 12µM* | 5% | · | -1% | ?
COc1ccc(S(=O)(=O)N2CCCCCC2)cc1C(=O)NCCc1ccc(F)cc1 | ? | -1% | -9% | · | ?
COc1ccc(C(C)NCCC(c2ccc(OC(C)C)cc2)c2ccccc2OC)cc1 (stereo not given) | 5.8µM* | · | -10% | ? | 5.8µM*
COc1ccc(NC(=S)NC(NC(=O)C(C)C)C(Cl)(Cl)Cl)c([N+](=O)[O-])c1 (stereo not given) | -23% | 6% | 0% | -1% | -23%
CC(OC(=O)c1cccc(S(=O)(=O)Nc2cccc(C(F)(F)F)c2)c1)C(=O)Nc1ccc2c(c1)OCCO2 (stereo not given) | 16µM* | 2% | 0% | 6% | -22%
COC(=O)[C@H](COC(C)(C)C)NC(=O)O[C@@H]1C(=O)c2cc(Br)ccc2O[C@H]1c1cccc(OC)c1 | · | 5% | · | · | ·
CCOc1ccc(C(=O)N2CCN(c3ncccn3)CC2)cc1 | -13% | · | 11% | · | 6%
